Experimental data from the supplement of paper PMC11732987, “Enantioselective OTUD7B fragment discovery through chemoproteomics screening and high-throughput optimisation” (Communications Chemistry, 2025).

Key:
Test in all cases: log2 ratio of Biotin-Ahx-Ub-VS probe labelling (fragment/DMSO); higher = less target engagement (more negative = stronger competition), active = hit call of the paper (q ≤ 0.05, log2 ratio ≤ -1)
Details in all cases: compound concentration: 200 uM; treatment time: 3 h
USP34 = USP34 (UniProt Q70CQ2)
Sequence of USP34 (Q70CQ2 whole entry, the tested form may be a part): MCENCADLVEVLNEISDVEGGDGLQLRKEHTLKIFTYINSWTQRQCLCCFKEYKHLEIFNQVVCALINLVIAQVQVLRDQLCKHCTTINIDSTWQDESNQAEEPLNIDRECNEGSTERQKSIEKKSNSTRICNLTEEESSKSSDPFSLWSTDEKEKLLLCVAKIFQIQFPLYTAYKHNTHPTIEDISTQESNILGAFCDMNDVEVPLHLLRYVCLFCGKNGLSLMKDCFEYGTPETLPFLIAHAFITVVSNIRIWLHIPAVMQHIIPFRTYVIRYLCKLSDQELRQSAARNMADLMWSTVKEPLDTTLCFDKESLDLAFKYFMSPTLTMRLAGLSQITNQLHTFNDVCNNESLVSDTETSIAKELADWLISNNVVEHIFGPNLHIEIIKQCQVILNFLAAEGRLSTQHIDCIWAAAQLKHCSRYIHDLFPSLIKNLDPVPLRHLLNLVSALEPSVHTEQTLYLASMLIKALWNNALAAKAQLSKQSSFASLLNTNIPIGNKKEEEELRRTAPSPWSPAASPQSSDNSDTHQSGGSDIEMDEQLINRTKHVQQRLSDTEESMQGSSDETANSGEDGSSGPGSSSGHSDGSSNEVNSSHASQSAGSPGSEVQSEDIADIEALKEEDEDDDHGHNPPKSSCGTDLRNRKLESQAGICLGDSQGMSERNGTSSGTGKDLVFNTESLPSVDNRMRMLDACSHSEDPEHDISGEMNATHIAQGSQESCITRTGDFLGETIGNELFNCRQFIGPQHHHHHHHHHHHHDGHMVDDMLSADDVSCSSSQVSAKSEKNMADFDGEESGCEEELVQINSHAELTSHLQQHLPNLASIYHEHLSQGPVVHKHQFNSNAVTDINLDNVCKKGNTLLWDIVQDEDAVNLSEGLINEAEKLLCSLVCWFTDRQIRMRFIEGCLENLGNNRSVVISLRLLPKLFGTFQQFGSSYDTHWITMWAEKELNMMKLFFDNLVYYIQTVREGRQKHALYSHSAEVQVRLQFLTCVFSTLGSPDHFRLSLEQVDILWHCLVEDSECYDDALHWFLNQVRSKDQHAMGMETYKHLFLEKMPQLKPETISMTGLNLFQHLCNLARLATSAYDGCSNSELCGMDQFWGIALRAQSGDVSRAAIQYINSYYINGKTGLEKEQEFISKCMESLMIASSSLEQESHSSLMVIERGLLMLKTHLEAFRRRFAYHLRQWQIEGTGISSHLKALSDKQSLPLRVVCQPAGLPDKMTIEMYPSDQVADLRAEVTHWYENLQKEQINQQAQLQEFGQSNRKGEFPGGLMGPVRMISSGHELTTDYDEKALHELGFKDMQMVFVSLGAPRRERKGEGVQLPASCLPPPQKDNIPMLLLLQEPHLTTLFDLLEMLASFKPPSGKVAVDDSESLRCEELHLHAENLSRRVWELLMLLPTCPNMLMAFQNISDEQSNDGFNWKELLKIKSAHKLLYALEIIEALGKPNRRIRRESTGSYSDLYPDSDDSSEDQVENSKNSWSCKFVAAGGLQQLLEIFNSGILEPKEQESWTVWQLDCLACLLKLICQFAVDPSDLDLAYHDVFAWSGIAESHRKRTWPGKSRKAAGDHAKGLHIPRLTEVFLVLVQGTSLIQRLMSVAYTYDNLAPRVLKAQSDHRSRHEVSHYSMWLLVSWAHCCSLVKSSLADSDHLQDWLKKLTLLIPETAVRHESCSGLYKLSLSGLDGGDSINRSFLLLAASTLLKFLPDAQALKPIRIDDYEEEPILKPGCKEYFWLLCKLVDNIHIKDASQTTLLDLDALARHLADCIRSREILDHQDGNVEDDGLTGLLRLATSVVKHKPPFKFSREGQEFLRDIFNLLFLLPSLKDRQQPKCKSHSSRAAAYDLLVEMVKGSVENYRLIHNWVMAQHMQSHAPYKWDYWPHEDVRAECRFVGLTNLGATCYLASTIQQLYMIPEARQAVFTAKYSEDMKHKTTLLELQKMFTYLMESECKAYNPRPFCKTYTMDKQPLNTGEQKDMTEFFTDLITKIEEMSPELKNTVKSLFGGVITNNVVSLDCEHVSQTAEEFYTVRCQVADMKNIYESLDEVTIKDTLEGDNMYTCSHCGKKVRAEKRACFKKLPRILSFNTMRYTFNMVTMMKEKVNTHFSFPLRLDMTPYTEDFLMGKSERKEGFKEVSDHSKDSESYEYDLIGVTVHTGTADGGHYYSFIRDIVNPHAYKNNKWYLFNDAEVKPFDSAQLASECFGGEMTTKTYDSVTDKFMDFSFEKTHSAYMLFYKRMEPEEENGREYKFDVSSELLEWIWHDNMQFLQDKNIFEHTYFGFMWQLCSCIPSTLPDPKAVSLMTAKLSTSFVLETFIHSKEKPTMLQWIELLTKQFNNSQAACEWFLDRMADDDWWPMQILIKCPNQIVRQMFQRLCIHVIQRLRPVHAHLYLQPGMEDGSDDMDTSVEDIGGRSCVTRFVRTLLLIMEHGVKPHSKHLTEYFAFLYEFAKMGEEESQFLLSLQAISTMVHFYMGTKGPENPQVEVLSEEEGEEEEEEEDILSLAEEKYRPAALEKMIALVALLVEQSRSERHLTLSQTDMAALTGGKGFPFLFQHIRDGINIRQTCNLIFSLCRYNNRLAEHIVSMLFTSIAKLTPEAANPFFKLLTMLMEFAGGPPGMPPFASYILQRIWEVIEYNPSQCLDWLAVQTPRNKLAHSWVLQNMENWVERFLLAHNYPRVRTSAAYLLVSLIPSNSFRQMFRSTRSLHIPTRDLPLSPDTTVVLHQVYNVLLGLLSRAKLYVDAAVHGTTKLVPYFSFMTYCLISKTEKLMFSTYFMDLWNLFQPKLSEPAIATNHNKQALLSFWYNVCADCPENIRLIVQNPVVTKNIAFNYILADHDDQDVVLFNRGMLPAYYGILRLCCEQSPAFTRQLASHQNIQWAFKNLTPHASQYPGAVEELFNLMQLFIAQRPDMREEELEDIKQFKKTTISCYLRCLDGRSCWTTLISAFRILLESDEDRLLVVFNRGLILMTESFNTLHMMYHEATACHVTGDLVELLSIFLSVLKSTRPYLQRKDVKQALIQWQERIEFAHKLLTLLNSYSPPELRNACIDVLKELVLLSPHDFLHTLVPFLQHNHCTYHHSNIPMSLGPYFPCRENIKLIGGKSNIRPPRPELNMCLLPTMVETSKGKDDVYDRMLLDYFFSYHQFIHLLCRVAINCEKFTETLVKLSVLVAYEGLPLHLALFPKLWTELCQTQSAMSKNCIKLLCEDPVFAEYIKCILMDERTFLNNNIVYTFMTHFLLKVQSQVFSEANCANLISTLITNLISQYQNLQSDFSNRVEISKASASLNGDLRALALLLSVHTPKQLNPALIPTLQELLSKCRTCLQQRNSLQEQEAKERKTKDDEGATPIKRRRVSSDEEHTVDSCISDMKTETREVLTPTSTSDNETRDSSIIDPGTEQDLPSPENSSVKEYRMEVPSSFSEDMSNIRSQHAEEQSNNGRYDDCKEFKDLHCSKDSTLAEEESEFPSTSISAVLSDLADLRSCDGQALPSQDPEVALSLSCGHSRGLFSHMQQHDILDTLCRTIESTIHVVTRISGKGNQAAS
Procedure, shortened: (§1)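 Labelled DUBs from HEK293T lysate were NeutrAvidin-enriched, digested with LysC and trypsin, and run by diaPASEF LC-MS/MS. Before that, each 495 µg sample in Tris/CHAPS/IGEPAL buffer with protease inhibitors was treated in triplicate with fragment at 200 µM or vehicle for 3 h, then with Biotin-Ahx-Ub-VS at 0.5 µM final for 1 h. Values are average log2 ratios of fragment over vehicle by unpaired t-test, based on global-median-normalised Spectronaut label-free quantities from proteins with ≥2 unique peptides.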

USP36 = biological target: T1, USP36 (UniProt Q9P275)
T1 sequence (whole entry): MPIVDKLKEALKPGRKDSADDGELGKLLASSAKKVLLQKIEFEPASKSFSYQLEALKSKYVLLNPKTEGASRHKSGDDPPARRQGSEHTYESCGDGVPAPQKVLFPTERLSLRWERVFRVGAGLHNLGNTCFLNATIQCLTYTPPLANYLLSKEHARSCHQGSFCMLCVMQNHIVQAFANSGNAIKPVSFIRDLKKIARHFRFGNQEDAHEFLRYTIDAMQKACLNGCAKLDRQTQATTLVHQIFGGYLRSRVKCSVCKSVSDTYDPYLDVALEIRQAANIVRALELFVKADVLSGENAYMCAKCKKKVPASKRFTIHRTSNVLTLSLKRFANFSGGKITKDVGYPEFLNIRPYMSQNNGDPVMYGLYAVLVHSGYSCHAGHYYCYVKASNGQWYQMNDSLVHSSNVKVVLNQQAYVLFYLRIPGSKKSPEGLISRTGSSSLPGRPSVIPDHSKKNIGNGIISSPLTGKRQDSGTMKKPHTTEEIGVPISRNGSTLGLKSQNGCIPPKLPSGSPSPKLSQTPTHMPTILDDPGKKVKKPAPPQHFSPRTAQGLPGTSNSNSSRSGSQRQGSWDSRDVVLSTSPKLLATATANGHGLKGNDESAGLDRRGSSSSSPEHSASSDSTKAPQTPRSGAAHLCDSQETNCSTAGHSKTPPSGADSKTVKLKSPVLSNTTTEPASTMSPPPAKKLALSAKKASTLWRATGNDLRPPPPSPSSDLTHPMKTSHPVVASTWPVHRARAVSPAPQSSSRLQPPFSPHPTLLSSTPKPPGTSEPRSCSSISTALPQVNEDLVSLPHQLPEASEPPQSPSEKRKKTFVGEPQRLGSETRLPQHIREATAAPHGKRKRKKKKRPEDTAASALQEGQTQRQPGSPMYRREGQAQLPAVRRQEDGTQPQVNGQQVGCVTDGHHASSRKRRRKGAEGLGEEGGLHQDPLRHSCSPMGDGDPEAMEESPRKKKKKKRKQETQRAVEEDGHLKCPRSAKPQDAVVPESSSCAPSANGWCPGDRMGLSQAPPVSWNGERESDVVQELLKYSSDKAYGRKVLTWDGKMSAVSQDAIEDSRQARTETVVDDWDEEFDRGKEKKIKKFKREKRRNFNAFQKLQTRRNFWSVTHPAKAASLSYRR
Procedure, shortened: as §1

USP38 = biological target: T2, USP38 (UniProt Q8NB14)
T2 sequence (whole entry): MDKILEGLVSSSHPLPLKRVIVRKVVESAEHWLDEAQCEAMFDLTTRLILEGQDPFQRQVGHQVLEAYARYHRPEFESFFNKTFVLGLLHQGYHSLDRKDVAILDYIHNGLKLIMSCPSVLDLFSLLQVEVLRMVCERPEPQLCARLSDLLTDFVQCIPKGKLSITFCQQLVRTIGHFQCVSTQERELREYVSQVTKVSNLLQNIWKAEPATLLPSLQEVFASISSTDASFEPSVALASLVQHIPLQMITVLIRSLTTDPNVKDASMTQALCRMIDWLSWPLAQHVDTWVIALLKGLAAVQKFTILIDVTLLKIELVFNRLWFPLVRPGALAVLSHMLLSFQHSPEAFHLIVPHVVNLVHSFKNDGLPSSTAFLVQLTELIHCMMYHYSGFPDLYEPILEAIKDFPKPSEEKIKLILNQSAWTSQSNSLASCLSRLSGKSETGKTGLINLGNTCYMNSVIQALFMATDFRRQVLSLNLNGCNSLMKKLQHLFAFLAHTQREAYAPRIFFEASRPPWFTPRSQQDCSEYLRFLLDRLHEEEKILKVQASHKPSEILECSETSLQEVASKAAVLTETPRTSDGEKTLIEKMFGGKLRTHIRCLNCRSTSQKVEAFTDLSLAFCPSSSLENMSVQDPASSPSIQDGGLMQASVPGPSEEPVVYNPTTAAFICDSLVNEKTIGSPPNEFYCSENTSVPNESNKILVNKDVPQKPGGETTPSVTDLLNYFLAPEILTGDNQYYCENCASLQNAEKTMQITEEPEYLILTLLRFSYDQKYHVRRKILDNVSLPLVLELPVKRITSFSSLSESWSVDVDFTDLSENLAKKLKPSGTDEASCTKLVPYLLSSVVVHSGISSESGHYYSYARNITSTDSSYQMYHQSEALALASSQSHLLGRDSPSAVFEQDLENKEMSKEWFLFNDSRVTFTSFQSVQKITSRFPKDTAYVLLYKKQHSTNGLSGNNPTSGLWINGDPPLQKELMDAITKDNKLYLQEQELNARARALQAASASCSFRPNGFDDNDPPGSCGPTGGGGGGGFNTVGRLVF
Procedure, shortened: as §1

USP39 = biological target: T3, USP39 (UniProt Q53GS9)
T3 sequence (whole entry): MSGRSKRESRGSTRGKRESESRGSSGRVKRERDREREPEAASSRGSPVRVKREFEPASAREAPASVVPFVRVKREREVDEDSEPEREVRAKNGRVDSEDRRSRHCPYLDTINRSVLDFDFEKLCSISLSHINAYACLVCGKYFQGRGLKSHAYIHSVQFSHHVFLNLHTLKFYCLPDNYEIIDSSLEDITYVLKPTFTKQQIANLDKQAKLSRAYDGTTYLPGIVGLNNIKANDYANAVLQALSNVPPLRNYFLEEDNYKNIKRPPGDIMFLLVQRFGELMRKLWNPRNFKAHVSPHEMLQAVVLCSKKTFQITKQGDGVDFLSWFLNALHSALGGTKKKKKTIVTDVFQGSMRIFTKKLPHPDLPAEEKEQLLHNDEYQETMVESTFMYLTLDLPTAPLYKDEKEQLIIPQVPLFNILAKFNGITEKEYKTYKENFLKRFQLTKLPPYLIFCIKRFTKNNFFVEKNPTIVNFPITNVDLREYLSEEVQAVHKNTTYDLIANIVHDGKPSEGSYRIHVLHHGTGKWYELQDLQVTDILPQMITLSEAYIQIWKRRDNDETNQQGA
Procedure, shortened: as §1

USP4 = biological target: T4, USP4 (UniProt Q13107)
T4 sequence (whole entry): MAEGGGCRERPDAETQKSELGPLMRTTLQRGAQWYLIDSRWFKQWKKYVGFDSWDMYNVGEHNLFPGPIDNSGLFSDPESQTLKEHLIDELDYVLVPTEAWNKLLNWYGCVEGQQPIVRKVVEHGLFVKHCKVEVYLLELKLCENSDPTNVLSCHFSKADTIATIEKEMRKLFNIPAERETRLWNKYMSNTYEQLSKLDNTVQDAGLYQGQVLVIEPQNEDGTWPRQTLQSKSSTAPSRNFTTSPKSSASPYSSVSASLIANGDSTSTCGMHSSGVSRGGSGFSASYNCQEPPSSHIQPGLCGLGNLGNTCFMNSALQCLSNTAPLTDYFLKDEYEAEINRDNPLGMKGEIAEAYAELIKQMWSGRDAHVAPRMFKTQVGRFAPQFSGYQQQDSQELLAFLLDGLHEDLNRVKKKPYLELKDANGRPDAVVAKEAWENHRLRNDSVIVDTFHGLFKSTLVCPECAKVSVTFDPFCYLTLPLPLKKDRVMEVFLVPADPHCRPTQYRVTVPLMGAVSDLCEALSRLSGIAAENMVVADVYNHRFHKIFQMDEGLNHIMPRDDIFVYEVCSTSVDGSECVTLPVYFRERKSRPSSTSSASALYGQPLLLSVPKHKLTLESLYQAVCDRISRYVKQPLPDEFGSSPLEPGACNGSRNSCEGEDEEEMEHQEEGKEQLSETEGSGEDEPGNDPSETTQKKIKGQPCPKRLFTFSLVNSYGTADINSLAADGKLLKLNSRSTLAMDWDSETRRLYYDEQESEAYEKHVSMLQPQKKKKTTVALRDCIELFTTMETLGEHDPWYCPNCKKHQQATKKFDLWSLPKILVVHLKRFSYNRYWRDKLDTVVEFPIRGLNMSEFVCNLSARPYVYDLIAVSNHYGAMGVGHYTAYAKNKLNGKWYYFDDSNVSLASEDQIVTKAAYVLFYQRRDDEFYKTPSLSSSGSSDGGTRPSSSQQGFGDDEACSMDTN
Procedure, shortened: as §1

Measured: log2 ratio of Biotin-Ahx-Ub-VS probe labelling

O=C(CCl)N1CCC(=C(F)CO)C1
inactive: USP34 0.0842 | USP36 -0.125 | USP38 0.0909 | USP39 0.212 | USP4 0.218
